Most compounds without a hit are left out; they make up all but 2.3% or so of the library.
CHRM1 antagonist = antagonists of human M1 muscarinic receptor | P11229 | CHO-K1 hM1, Fluo-8 calcium fluorescence, ACh EC80 antagonist | inhibition, % at 3 µM | hit rate 1.3% among 360,000 | AID 588852;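 active = percent inhibition above its own plate's cutoff, namely the mean of that plate's compound wells plus 3 SD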;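 note: peak over basal fluorescence ratio during 140 s after agonist addition; 0% = ACh EC80 plus DMSO and 100% = DMSO alone without agonist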
Target sequence (P11229 whole entry, looked up): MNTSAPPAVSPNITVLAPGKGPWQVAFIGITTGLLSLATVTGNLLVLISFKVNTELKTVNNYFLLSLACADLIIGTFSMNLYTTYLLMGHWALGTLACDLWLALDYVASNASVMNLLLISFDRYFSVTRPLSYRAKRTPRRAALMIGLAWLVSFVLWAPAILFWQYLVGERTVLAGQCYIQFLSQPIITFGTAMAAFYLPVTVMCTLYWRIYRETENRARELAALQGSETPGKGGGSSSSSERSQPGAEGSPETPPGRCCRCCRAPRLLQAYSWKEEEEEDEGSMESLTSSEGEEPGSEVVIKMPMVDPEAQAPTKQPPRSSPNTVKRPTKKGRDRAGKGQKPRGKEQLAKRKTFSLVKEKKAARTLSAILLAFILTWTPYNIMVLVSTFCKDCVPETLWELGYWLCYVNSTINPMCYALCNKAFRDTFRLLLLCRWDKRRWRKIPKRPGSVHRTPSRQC
CHRM1 PAM = positive allosteric modulators of human M1 muscarinic receptor. P11229. CHO-K1 hM1, Fluo-8 calcium fluorescence, ACh EC20; 0% = ACh EC20, 100% = maximal ACh. activation, % at 3 µM. hit rate 0.088% among 360,000. AID 588819; in the data active = activation above about 19%, passing the limit was not always enough
CHRM1 agonist = agonists of human M1 muscarinic receptor | P11229 | CHO-K1 hM1, Fluo-8 calcium fluorescence, agonist mode; 0% DMSO, 100% acetylcholine EC100 | activation, % at 3 µM | hit rate 0.33% among 360,000 | AID 588814;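 active = activation above the run's mean compound activation plus 3 SD, cut at about 16% in these data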;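 note: peak over basal fluorescence ratio within a 140 s kinetic read after compound addition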
M1 PAM parental = counter-screen for M1 PAMs: effect in parental CHO-K1 cells | ATP EC20, Fluo-8 calcium fluorescence; 0% at ATP EC20, 100% at ATP max | activation, % at 3 µM | hit rate 0.02% among 360,000;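 active = activation above the run cutoff, the mean activation of all test compounds plus 3 SD, cut at about 40% in these data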;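 note: peak over basal fluorescence ratio in a 140 s read after ATP addition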
CHO-K1 Ca ag = nonselective activator or artifact in parental CHO-K1 cells. hit rate 0.48% among 360,000. Fluo-8 calcium fluorescence; scaled to maximal ATP response, vehicle zero. AID 602248. activation, % at 3 µM; in the data active = activation above about 15%;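 note: untransfected CHO-K1 host cells lacking M1 receptor as counterscreen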
CHO-K1 Ca antag = M1 antagonist counterscreen hit in parental CHO-K1 cells | ATP-induced calcium, Fluo-8 fluorescence | inhibition, % at 3 µM | hit rate 0.6% among 360,000;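 active = inhibition above a per-plate cutoff, the plate's mean sample inhibition plus 3 SD, cut at about 24% in these data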;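 note: 0% = DMSO plus EC80 ATP and 100% = DMSO alone without ATP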
Starred values were filed as active, the others as inactive; ! = a repeat was not active.

SMILES | CHRM1 antagonist | CHRM1 PAM | CHRM1 agonist | M1 PAM parental | CHO-K1 Ca ag | CHO-K1 Ca antag
CC1NC(=O)c2ccccc2-n2c1nc1ccc(F)cc1c2=O (stereo unspecified) | -4 | -1 | -1 | 5 | 1 | -2
COC(=O)c1ccc(CNC(=O)COC(=O)c2cc(Cl)ccc2O)cc1 | -5 | 5 | -2 | 12 | 0 | -14
C[C@@]12C(=O)Nc3ccccc3C(=O)N1[C@H]1c3cc(Cl)ccc3OC[C@@H]1[C@@H]2c1ccccc1 | 33* | -28 | -5 | -4 | 0 | -12
CCOc1ccc(-c2c(=O)n(OCc3ccc([N+](=O)[O-])cc3)c3ccccc3[n+]2[O-])c(OCC)c1 | -7 | 9 | 7 | 14 | 20* | 5
CC(NC(=O)c1ccncc1)C(c1cccs1)N1CCOCC1 (stereo unspecified) | -11 | 10 | 5 | 21 | 1 | -18
CN1C[C@@H]2C(c3ccccc3)C3(c4cccnc4)CC2(C3)[C@H]1c1ccccc1 (stereo partly specified) | 97* | -34 | -11 | 13 | 0 | -2
COc1cccc(-c2ccc(NC(=O)C3CCCN(Cc4ccco4)C3)cc2)c1 (stereo unspecified) | -2 | 3 | -3 | 9 | 2 | -7
OC(CN1CCCC(C(F)(F)F)C1)c1ccccc1 (stereo unspecified) | -32 | 34* | 2 | -8 | 0 | -18
OC(CNCc1ccccc1Cl)C(F)(F)F (stereo unspecified) | 4 | 2 | -5 | 29 | 3 | -24
Cc1ccnc2nc(C(=O)OCC(=O)NC3CCCC(C)C3C)nn12 (stereo unspecified) | -23 | 30* | 1 | -4 | -1 | -16
CCOC(=O)CN1C(=O)N[C@@H](CCc2ccccc2)[C@H](C(C)=O)[C@H]1C | 14 | 3 | -1 | -12 | 0 | 4
CC(C(=O)Nc1ccccc1)N(c1cccc(Cl)c1)S(C)(=O)=O (stereo unspecified) | -3 | 5 | -6 | 11 | -1 | -3
CS(=O)(=O)Nc1ccc(C(=O)NCCSc2ccc(Cl)cc2)cc1 | -8 | 2 | -1 | 8 | 4 | -5
CN1CCC(=O)N([C@H](CSc2ccc(Br)cc2)c2ccccc2)CC1 | 55* | -38 | -13 | 4 | 1 | -3
Cn1cccc1C(=O)C(=O)Nc1ccc(F)c(F)c1 | -4 | 6 | -5 | -1 | 1 | -12
COc1cc2[nH]c(=O)n(CCCC(=O)N3CC=C(c4ccccc4)CC3)c(=O)c2cc1OC | 32* | -8 | -4 | -2 | 0 | 2
CS(=O)(=O)NCCOc1ccc(S(=O)(=O)NCCOc2ccccc2)cc1 | 5 | -10 | -6 | -19 | 0 | 32*
CCOC(=O)C1=C(C)NC(=NC)SC1c1ccccc1 (stereo unspecified) | 21 | -17 | -4 | 9 | 6 | -1
COc1ccc(OCC(=O)Nc2cccc3ncccc23)cc1 | 18 | -10 | 0 | -7 | 4 | 26*
COc1ccc(C=O)c(OCc2cn(CC(=O)c3ccc(O)cc3)nn2)c1 | -10 | 9 | -2 | 21 | 1 | -9
CC(NC(=O)c1ccc(Cl)cc1Cl)C(c1ccccc1)N1CCOCC1 (stereo unspecified) | -11 | 11 | -13 | 16 | 1 | 9
O=C(Nc1cccc(Cl)c1)OCCOCCOC(=O)Nc1cccc(Cl)c1 | 5 | -5 | -2 | 5 | 1 | -11
O=C(c1ccc(Cl)cc1)C1CCN(C(=O)C2CC2)CC1 | -4 | 8 | -3 | 18 | 1 | -10
O=C(Nc1ccccc1Cl)NC1CCCCCCC1 | 8 | -4 | 13 | -10 | 23* | 7
CC1CCN(CC(=O)Nc2ccc3c(c2)OCO3)CC1 | -8 | 7 | -8 | 5 | 17* | 3
SMILES | CHRM1 antagonist | CHRM1 PAM | CHRM1 agonist | M1 PAM parental | CHO-K1 Ca ag | CHO-K1 Ca antag
O=C(CN1CCOCC1)NN=C(c1ccccc1)c1ccccc1 | -4 | 10 | -4 | 24 | 1 | -16
CCC1CCc2sc(C(=O)NCC(c3ccccc3OC)N3CCCC3)cc2C1 (stereo unspecified) | 43* | -21 | -6 | 8 | 1 | -14
CCc1ccccc1-n1nnnc1SCC(=O)Nc1cc(C)on1 | -1 | 4 | 0 | -10 | 1 | -10
COc1cc(C)ccc1OCc1cc(C(=O)N(Cc2c(C)nn(C)c2C)C2CC2)no1 | 14 | -11 | -3 | -5 | 18* | -2
COc1cnn(-c2ccc(C)cc2)c(=O)c1Cl | -7 | 6 | -8 | -11 | -1 | 25*
CC1CCCCN1C(=O)/C(=C\c1ccccc1)c1ccccc1 (stereo unspecified) | 11 | -9 | -8 | 25 | 2 | -15
O=C(Cn1cc(S(=O)(=O)Cc2cccc([N+](=O)[O-])c2)c2ccccc21)N1CCOCC1 | -6 | 10 | 0 | -4 | 4 | 1
CCSc1nc(-c2cccnc2)ccc1C#N | 6 | 4 | -10 | 3 | 0 | -8
CCOc1cccc(NC(=O)C(Cc2cccs2)c2nn[nH]n2)c1 (stereo unspecified) | 12 | -7 | -4 | -9 | 0 | 27*
CCOC(=O)C1CCCN(C(=S)NC2CCCCC2)C1 (stereo unspecified) | 2 | -8 | 39* | 13 | 1 | -16
CN(c1ccccc1)S(=O)(=O)c1cccc(NC(=O)COc2cccc([N+](=O)[O-])c2)c1 | 13 | -10 | -3 | -5 | 7 | -11
O=C(O)CCCN1C(=O)NC2NC(=O)NC21 (stereo unspecified) | 5 | -5 | -3 | -7 | 0 | 34*
CCCn1c(=O)c(C(=O)NCc2ccncc2)c(O)c2ccccc21 | -13 | 7 | -2 | 1 | -1 | 29*
CC#CC[N+](C)(C)CCCCCCCCCCCC | 41* | -27 | -10 | 16 | 1 | -8
COc1cccc(N2CCN(C(=S)NCc3ccco3)CC2)c1 | 1 | 12 | -1 | -3 | 0 | 26*
CCn1nnnc1NCc1ccc(SC)cc1 | -5 | 0 | -9 | 15 | 0 | -2
Cc1ccc2cc(NC(=O)C3(C)CCN3C(C)C)ccc2n1 (stereo unspecified) | -3 | 2 | -5 | 20 | 1 | -7
CC1CCN(CC(=O)Nc2ccc(S(=O)(=O)N3CCCC(C)C3)cc2)CC1 (stereo unspecified) | 3 | -8 | -8 | 11 | 18* | -2
CC1(C)Cc2c(cnn2-c2ccccc2)-c2c1c1ccccc1n2CC(O)CBr (stereo unspecified) | 7 | -3 | -5 | 17 | 1 | -7
